This note sets out measurements from PubChem BioAssay (EPA / NIEHS).

“And” between values parts separate entries of the source, which are not always exact repeats. Equal values may be shown once. Inconclusive results are not listed. The source made the active and inactive calls. The calls were made as follows, unless noted: active = hit-call score of the fitted dose curve at least 0.9, where 1 is the maximum; inactive = score below 0.9.

Read-out in experiment [1]: Monocyte Chemoattractant Protein-1 (MCP1), CCL2 (gene 6347)
As to the kind of experiment: BSK_SAg_MCP1: BioMAP Diversity Plus: SAg Assay for Monocyte Chemoattractant Protein-1 (MCP1) Biomarker Activity (AID 2283090). To be noted: primary human HUVEC with PBMC; actives raise or lower the signal. An outline of the steps:
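MCP-1 levels in the endothelial–PBMC SAg co-culture were quantified by ELISA at 24 h post-dosing; both increases and decreases versus DMSO scored. Cytotoxicity monitored by SRB total protein in parallel cultures.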

Read-out in experiment [2]: E-selectin (Homo sapiens) (UniProt P16581)
Description: BSK_SAg_Eselectin: BioMAP Diversity Plus: SAg Assay for Eselectin Biomarker Activity (AID 2283091). To be noted: primary human HUVEC with PBMC; actives raise or lower the signal. An outline of the steps:
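Human umbilical vein endothelial cells co-cultured with peripheral blood mononuclear cells, SAg system. E-selectin is measured by ELISA 24 h after dosing and fitted bidirectionally against DMSO. Cytotoxicity is checked by SRB staining of parallel cultures.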

Read-out in experiment [3]: Monokine induced gamma interferon (MIG), CXCL9 (gene 4283)
Description: BSK_SAg_MIG: BioMAP Diversity Plus: SAg Assay for Monokine induced gamma interferon (MIG) Biomarker Activity (AID 2283092). As to conditions: primary human HUVEC with PBMC; actives raise or lower the signal. The gist of the method:
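Endothelial cells and PBMC were co-cultured, exposed to test chemicals, and sampled 24 h later. MIG was measured by ELISA, and responses were fitted in both directions relative to DMSO.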

The nature of experiment [4]: BSK_SAg_PBMCCytotoxicity: PBMC Cytotoxicity Assessment in the BioMAP Diversity Plus: SAg Assay (AID 2283093).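 Also: PBMC viability measured as Alamar Blue reduction fluorescence at 546/580 nm; fitted both ways against DMSO so a hit may be loss or gain of signal.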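 As to AC50: PBMC superantigen activated with SEB plus TSST-1 one hour after compound addition.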 To be noted: primary human HUVEC with PBMC. An outline of the steps: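 Compound added to 75,000 PBMC/well for 1 h; SEB and TSST-1 then added at 20 ng/mL final each; 90 h incubation; Alamar Blue 6 h; read 546/580 nm ex/em. Activity fitted bidirectionally relative to DMSO baseline.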

Read-out in experiment [5]: Interleukin-8 (IL8), CXCL8 (gene 3576)
Description: BSK_SAg_IL8: BioMAP Diversity Plus: SAg Assay for Interleukin-8 (IL8) Biomarker Activity (AID 2283094). To be noted: primary human HUVEC with PBMC; actives raise or lower the signal. An outline of the steps: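 Human umbilical vein endothelial cells co-cultured with PBMC, stimulated with superantigen; IL-8 measured by ELISA 24 h after chemical dosing. Bidirectional fitting versus DMSO; SRB staining in parallel cultures tracks cytotoxicity.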

Experiment [6] in a line: BSK_SAg_Proliferation: Cell Proliferation Assessment in the BioMAP Diversity Plus: SAg Assay (AID 2283095). As to conditions: primary human HUVEC with PBMC. An outline of the steps: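 Human umbilical vein endothelial cells co-cultured with PBMC; sulforhodamine B total-protein staining (0.1% SRB after 10% TCA fixation, absorbance 560 nm) at 96 h in sub-confluent culture. Fitted bidirectionally against DMSO.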

The nature of experiment [7]: BSK_SAg_SRB: Viability Assessment in the BioMAP Diversity Plus: SAg Assay (AID 2283096).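 Also: cells read one day after compound addition; hits may be either gain or loss of signal compared with DMSO.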 As to conditions: primary human HUVEC with PBMC. The gist of the method: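 Total protein by sulforhodamine B staining, 24 h after dosing, in HUVEC–PBMC co-culture; DMSO-referenced bidirectional fitting.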
Experiment [8] concerns the target human CYP19A1, CYP19A1 (gene 1588) (UniProt P11511). Description: NVS_ADME_hCYP19A1: NovaScreen (NVS) CYP450-related Enzyme Activity (ADME) Assay for human CYP19A1 (AID 2283098; active = hit-call score of the fitted dose curve at least 0.9, where 1 is the maximum). An outline of the steps: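 Biochem, cell-free; recombinant enzyme + specific substrate; fluorescence intensity at 0.5 h post-dose; 10 uM duplicate primary, conc. series for actives; acetonitrile = negative control/baseline; positive and negative controls on every plate.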

Sequence of E-selectin (Homo sapiens) (P16581 whole entry, looked up): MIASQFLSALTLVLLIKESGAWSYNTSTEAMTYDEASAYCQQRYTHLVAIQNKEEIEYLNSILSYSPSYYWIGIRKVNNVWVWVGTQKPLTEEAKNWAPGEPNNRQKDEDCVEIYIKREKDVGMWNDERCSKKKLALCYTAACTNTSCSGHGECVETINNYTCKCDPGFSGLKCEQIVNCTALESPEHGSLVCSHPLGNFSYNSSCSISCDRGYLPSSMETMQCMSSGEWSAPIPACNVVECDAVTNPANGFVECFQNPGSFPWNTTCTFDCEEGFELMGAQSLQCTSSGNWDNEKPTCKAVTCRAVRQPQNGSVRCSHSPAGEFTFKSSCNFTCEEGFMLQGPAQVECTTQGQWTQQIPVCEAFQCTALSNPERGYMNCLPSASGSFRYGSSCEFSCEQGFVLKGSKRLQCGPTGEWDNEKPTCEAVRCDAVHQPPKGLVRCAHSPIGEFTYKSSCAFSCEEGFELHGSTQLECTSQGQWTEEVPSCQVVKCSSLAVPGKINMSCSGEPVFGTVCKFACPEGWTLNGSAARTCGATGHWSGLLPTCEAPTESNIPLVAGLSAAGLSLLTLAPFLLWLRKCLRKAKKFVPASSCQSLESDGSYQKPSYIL
Sequence of human CYP19A1, CYP19A1 (gene 1588) (P11511 whole entry, looked up): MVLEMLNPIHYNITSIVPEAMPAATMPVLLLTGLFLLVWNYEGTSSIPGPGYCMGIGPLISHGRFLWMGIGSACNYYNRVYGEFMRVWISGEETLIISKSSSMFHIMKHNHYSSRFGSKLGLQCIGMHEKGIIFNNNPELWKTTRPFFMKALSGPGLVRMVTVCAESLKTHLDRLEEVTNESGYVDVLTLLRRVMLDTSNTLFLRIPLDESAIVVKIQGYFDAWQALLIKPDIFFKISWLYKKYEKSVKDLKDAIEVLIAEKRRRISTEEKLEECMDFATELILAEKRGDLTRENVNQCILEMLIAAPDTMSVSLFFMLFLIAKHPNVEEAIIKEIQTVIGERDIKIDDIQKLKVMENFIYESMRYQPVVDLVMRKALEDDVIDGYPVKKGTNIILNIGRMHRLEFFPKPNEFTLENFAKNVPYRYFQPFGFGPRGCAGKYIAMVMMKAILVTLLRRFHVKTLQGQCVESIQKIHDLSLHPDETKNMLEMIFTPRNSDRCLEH

As for `CCNc1nc(NC(C)(C)C)nc(OC)n1`, the outcome in experiment [1], in experiment [3], in experiment [4], in experiment [5], in experiment [6] and in experiment [7] was inactive. Also, in experiment [2], the AC50 was 8.44 µM (active).
As for `Oc1ccc(/C=C/c2cc(O)cc(O)c2)cc1`, the outcome in experiment [1], in experiment [2], in experiment [3], in experiment [4], in experiment [5] and in experiment [7] was inactive. The AC50 in experiment [6] is 20 µM (active).
As for `CCCC(C)C(=O)OCC` (stereo not given), the result in experiment [1], in experiment [2], in experiment [3], in experiment [4], in experiment [5] and in experiment [6] was inactive. For the same compound, the result in experiment [7] was inactive.
As to `CCCCCCCCCCCC(=O)N(C)CC(=O)O`, the outcome in experiment [1], in experiment [2], in experiment [3], in experiment [4], in experiment [5] and in experiment [6] was inactive. Moreover, the outcome in experiment [7] was inactive.
With `C1CNCCN1`, the result in experiment [1], in experiment [2], in experiment [3], in experiment [4], in experiment [5] and in experiment [6] was inactive. The outcome in experiment [7] was inactive.
Regarding `CCCCC(CC)COS(=O)(=O)O` (stereo not given), the result in experiment [8] was inactive.
In the case of `c1ccc(Nc2cccc3ccccc23)cc1`, the AC50 is 29.4 µM (active) and 30.4 µM (active) in experiment [1]; 31.8 µM (active) and 33.5 µM (active) in experiment [2]; 34.3 µM (active) and 36.9 µM (active) in experiment [4]; 31.1 µM (active) and 30.7 µM (active) in experiment [5]; 31.3 µM (active) and 30.4 µM (active) in experiment [6]; 28.7 µM (active) and 30.3 µM (active) in experiment [7]. Also, the outcome in experiment [3] was inactive.
For the compound `CCOC(=O)C1=NOC(c2ccccc2)(c2ccccc2)C1`, the result in experiment [1], in experiment [2], in experiment [3], in experiment [4], in experiment [5] and in experiment [6] was inactive. Further, the outcome in experiment [7] was inactive.
